Pf growth 96h: P. falciparum growth inhibition at 96 hour, primary screen for plastid delayed-death inhibitors. P. falciparum luciferase reporter growth, 96 h. Potency, µM (highest dose often 28.7 µM), for inactives: top-dose activity change, negative = inhibition, most hits filed as inhibitors. 320,000 compounds, 6.9% hits. AID 504834; also: potency is read from the fitted curve at half-maximal effect
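Infected RBCs, 2% Hct / 0.05% parasitemia final; luciferase-reporter P. falciparum; cpd 96 h, 37 C, 5% CO2; luciferase detection reagent; luminescence.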
HCMV inh: human cytomegalovirus inhibition; HFF cells, HCMV-luciferase reporter, 72 h; hits give low values; 410,000 compounds, 4.5% hits; activity change, negative = inhibition, % at 57.5 µM; in the data active = activity change below about -60%; inconclusive = no clear call, values can overlap the other calls; inactive = above about -39%
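Luciferase read-out from HCMV-luciferase-infected HFFs (MOI 1 PFU/cell) 72 h post infection at 37C; compounds added after 16 h cell attachment; activity normalized between buffer-only basal and Salinomycin (10uM) inhibitor controls.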
Sm TGR inh: blocks Schistosoma mansoni thioredoxin glutathione reductase | 360,000 compounds, 3% hits | AID 485364 | purified TGR, DTNB reduction, TNB absorbance 405 nm | Q962Y6 | Potency, µM (top dose mostly 114 µM), without a hit: top-dose activity change, negative = inhibition, most hits filed as inhibitors; also: potency is read from the fitted curve at half-maximal effect; nearly all actives have a fitted effect of over 60% in size
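TGR 20 nM + NADPH 100 uM (dispensed conc.), cpd preinc 15 min RT; start with NADPH (500 uM addition) then DTNB (15 mM addition). Kinetic TNB absorbance, 405 nm filter. Four-parameter Hill fit across titration.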
FBPA Giardia inh: Giardia lamblia aldolase inhibition; A8B2U2; purified Giardia FBPA; Potency, µM (highest dose often 59.6 µM), inactives show top-dose activity, negative = inhibition, usual class: inhibitors; 290,000 compounds, 0.71% hits; also: potency is read from the fitted curve at half-maximal effect; nearly all actives have a fitted effect of over 55% in size
Target sequence (A8B2U2 whole entry, looked up): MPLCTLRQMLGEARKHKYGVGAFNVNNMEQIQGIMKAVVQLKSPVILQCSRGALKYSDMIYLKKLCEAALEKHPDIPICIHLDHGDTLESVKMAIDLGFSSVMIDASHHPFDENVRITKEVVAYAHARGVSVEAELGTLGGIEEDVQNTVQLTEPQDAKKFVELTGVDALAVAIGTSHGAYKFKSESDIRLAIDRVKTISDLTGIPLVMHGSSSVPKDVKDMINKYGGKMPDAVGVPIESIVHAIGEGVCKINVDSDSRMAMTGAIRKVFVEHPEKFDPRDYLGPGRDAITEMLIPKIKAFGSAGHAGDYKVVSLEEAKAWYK
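Giardia FBPA (40 nM reagent) was preincubated 10 min at RT with compound (up to 57.5 uM final), then substrate plus GAPDH/TPI/NAD/arsenate coupling system with diaphorase/resazurin was added; resorufin fluorescence (525/598 nm) was read after 20 min.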
Pf growth 48h: inhibits P. falciparum growth in the first generation, 48 h; AID 504832; 310,000 compounds, 5.9% hits; P. falciparum luciferase growth in erythrocytes, 48 h; Potency, µM (titrated, usually from 28.7 µM), for the others: top-dose activity change, negative = inhibition, hits mostly inhibitors; also: potency is read from the fitted curve at half-maximal effect
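Read-out is firefly luciferase luminescence from an integrated reporter in P. falciparum, so falling signal marks reduced parasite growth. Infected erythrocytes were at 2% hematocrit and 0.1% parasitemia (final) in Albumax-supplemented RPMI 1640.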
* marks the source's active call; other numbers are inactive results; ! = not confirmed by another sample; [ ] = remark or other dose. A selection: hits, their analogues and other compounds. The true share with any hit is near 14%. Unless noted, calls follow the shape of the dose curve; as a rule, active = well fitted curve in the direction sought with a large enough effect; inconclusive = small, poorly fitted or top-dose-only effect, or another doubt; inactive = no such curve, though single readings can be large; an effect the other way counts as inactive or inconclusive. % is scaled to controls: 0 for no effect and ±100 for the full control effect.

How did CCOC(=O)c1[nH]c2ccc(OC)cc2c1N=CN(C)C do in these assays?
Pf growth 96h: 0.13µM*; HCMV inh: 27; Sm TGR inh: 0%; FBPA Giardia inh: -1%; Pf growth 48h: 7%

Results for C/C(Cl)=C/Cc1c(C)[nH]c2c(ccc3ccccc32)c1=O ?
Pf growth 96h: -32%; HCMV inh: -22; Sm TGR inh: -25%; FBPA Giardia inh: 5%; Pf growth 48h: 0.19µM*

Results for CCOC(=O)c1cnc2c(Cl)cc(Cl)cc2c1Nc1ccccc1OC ?
HCMV inh: 5; Sm TGR inh: 0%

What do the screens show for `Cc1ccc2oc3c(c(=O)c2c1)C1(C(=O)N(C)c2ccccc21)N(CCCO)C3=O` (centres undefined)?
HCMV inh: 2; Sm TGR inh: -4%

What do the screens show for `O=C(NC(=S)N1CCN(c2ccccc2)CC1)c1ccccc1`?
Pf growth 96h: 4.7µM*; HCMV inh: -1; Sm TGR inh: -4%; Pf growth 48h: 10µM*

How did O=C(CSc1ccc(-c2cccnc2)nn1)Nc1ccc(F)cc1F do in these assays?
Pf growth 96h: inconclusive; HCMV inh: -35; Sm TGR inh: 7.1µM*; Pf growth 48h: 2%

How did CCc1cc2c(=O)n3c(nc2s1)-c1[nH]c2ccc(OC)cc2c1CC3 do in these assays?
Pf growth 96h: 2.9µM*; HCMV inh: 15; Sm TGR inh: -13%; FBPA Giardia inh: 1%; Pf growth 48h: 62%

Results for C[C@@H]1O[C@H](O[C@@H]2[C@H](C)O[C@H](O[C@@H]3[C@H](C)O[C@H](O[C@H]4CC[C@]5(C)[C@@H](CC[C@@H]6[C@H]5C[C@@H](O)[C@]5(C)[C@@H](C7=CC(=O)OC7)CC[C@]65O)C4)C[C@@H]3O)C[C@@H]2O)C[C@H](O)[C@@H]1O ?
FBPA Giardia inh: 0%[21.7 µM]

How did CCOC(=O)c1c(-c2ccc(C)s2)csc1NC(=O)c1cccs1 do in these assays?
Pf growth 96h: 36%; HCMV inh: -30; Sm TGR inh: 0%; FBPA Giardia inh: 1%

Results for CCc1cccc(NC(=O)c2ccc3c(c2)N(Cc2cccc(Cl)c2)C(=O)c2ccccc2S3=O)c1 (centres undefined) ?
HCMV inh: -8; Sm TGR inh: 15%

How did Cc1ccc(NC(=O)c2ccc(OC(=O)COc3cccc(Cl)c3)cc2)cc1 do in these assays?
Pf growth 96h: inconclusive; HCMV inh: 69; Sm TGR inh: 3%; FBPA Giardia inh: 0%; Pf growth 48h: 251%

How did Cc1ccc2[nH]c(=O)c(C(c3nnnn3CC3CCCO3)N3CCc4ccccc4C3)cc2c1 (centres undefined) do in these assays?
Pf growth 96h: 14%; HCMV inh: 37; Sm TGR inh: 25µM*; FBPA Giardia inh: inconclusive; Pf growth 48h: -13%

Results for Cc1ccc(NC(=O)c2sc(N)nc2C)cc1 ?
Pf growth 96h: 192%; HCMV inh: 86; Sm TGR inh: 12%; FBPA Giardia inh: 0%; Pf growth 48h: 106%

Results for O=C(Nc1ccc(F)cc1)C(c1ccccc1OC(F)(F)F)N1CCN(c2cccc(C(F)(F)F)n2)CC1 (centres undefined) ?
HCMV inh: 7

What do the screens show for `CCOc1ccc(NC(=O)CCS(=O)(=O)c2ccc(Br)s2)cc1`?
HCMV inh: -7; Sm TGR inh: -1%

What do the screens show for `CCOc1cc(-c2nc3c(c(CC)nn3-c3ccccc3)c3cc(OC)c(OC)cc23)ccc1O`?
HCMV inh: 15; Sm TGR inh: 2%

Results for CCOc1ccc(CCNC(=O)c2ccc(S(=O)(=O)N3CCCC3)cc2)cc1OCC ?
Pf growth 96h: inconclusive; HCMV inh: 10; Sm TGR inh: 1%; Pf growth 48h: 12µM*

Results for CCn1cc([N+](=O)[O-])nc1C ?
Pf growth 96h: 16%; HCMV inh: 5; Sm TGR inh: 11%; FBPA Giardia inh: 4%; Pf growth 48h: -2%

How did Cc1cc(C)n(C(C)CC(=O)Nc2ccc(-c3ccno3)cc2)n1 (centres undefined) do in these assays?
Pf growth 96h: 0.52µM*; HCMV inh: 0; Sm TGR inh: 5%; FBPA Giardia inh: -7%; Pf growth 48h: inconclusive

Results for O=C1N=C(O)CN1/N=C\c1ccc(-c2ccc([N+](=O)[O-])cc2)o1 ?
FBPA Giardia inh: -13%

How did CC(C)N1C(=O)/C(=C/c2nc3ccccc3c(=O)n2-c2ccccc2)c2ccccc21 do in these assays?
Pf growth 96h: inconclusive; HCMV inh: -105*; Sm TGR inh: 2%; FBPA Giardia inh: 20%; Pf growth 48h: inconclusive

Results for CCOC(=O)[C@]12CCCC=C1N(Cc1cccc3ccccc13)C(=O)[C@H](CC(=O)N1CCN(C(=O)c3ccco3)CC1)C2 ?
HCMV inh: -5

How did CC(C)c1nnc(SCC(=O)Nc2ccc3c(c2)OCCO3)n1C do in these assays?
Pf growth 96h: 5%; HCMV inh: -32; Sm TGR inh: 9%; Pf growth 48h: 10%

Results for CCCCC(=O)N1C/C=C\C(c2ccc(OC)cc2)N(Cc2ccc(F)cc2)C(=O)[C@H]1Cc1ccccc1 (some centres undefined) ?
Pf growth 96h: 10µM*; Sm TGR inh: inconclusive; FBPA Giardia inh: 2%; Pf growth 48h: 12µM*

Results for Cc1cc(C2=NNC(=NC3CC3)SC2)c(C)n1-c1ccccc1F ?
Pf growth 96h: inconclusive; HCMV inh: -97*; Sm TGR inh: -1%; FBPA Giardia inh: -5%; Pf growth 48h: inconclusive

What do the screens show for `CNC(=O)C(=O)NCC1CCCN1S(=O)(=O)c1cccs1` (centres undefined)?
Pf growth 96h: -1%; HCMV inh: -6; Sm TGR inh: -13%; Pf growth 48h: 4%

Results for CN(C)N1C(N)=C(C#N)C(c2ccc(Cl)cc2)C2=C1CCCC2=O (centres undefined) ?
Pf growth 96h: 0.74µM*; HCMV inh: 12; Sm TGR inh: -6%; FBPA Giardia inh: -27%; Pf growth 48h: -6%

How did CC(C)NC[C@@H](O)COc1ccc(CCOCC2CC2)cc1 do in these assays?
FBPA Giardia inh: 1%

What do the screens show for `COC(=O)C1=C(c2ccc(F)cc2OCc2ccccc2)C[C@@H]2CC[C@H]1N2C(=O)NCc1ccc(C)cc1`?
Pf growth 96h: inconclusive; HCMV inh: -67*; Sm TGR inh: -1%; Pf growth 48h: 9.3µM*

Results for CC(=O)COc1ccc2c(c1C)O/C(=C\c1ccco1)C2=O ?
Pf growth 96h: 58%; HCMV inh: 54; Sm TGR inh: 20µM*; FBPA Giardia inh: -1%; Pf growth 48h: 69%

How did CCCCc1c(Cc2cccc(F)c2)ncn1CCc1ccccc1OC do in these assays?
HCMV inh: -66*

Assay outcomes (PubChem BioAssay)
